# According to article PMC7862700, “An all-to-all approach to the identification of sequence-specific readers for epigenetic DNA modifications on cytosine”:
# Tests used:
# Assay in all cases: DAPPL (digital affinity profiling via proximity ligation, sequencing); 10 mM Tris-HCl pH 7.5, 50 mM NaCl, 1 mM DTT, 4% glycerol, room temperature, 30 min; GST-TFs on glutathione beads, 16-mer random dsDNA library, 0.1% formaldehyde crosslink after washing; high values mean tight binding
# FEV = biological target: T1, FEV (Homo sapiens, UniProt Q99581 1-238); conditions: protein: recombinant; tags: N-terminal GST; dsDNA, one strand shown
# T1 sequence: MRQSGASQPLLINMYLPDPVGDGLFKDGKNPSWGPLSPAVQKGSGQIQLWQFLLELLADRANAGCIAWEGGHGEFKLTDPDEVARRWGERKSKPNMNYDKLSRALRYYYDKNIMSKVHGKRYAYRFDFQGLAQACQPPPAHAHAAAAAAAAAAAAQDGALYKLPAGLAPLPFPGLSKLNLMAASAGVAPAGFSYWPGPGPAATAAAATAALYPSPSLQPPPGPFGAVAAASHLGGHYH
# Summary of the method: (§1)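 Binding signal is each hexamer's read frequency for a factor divided by its frequency in the tag-only sample. The factors were GST-fused human transcription factors from yeast, captured on glutathione beads, DNA-barcoded and pooled with that sample. Pools were incubated with 200 nmole of a random double-stranded 16-mer DNA library in Tris/NaCl/DTT/glycerol buffer at room temperature for 30 min, then washed, crosslinked with 0.1% formaldehyde, proximity-ligated with BsaI/T4 ligase (1 h, 37 °C), PCR-amplified and sequenced on an Illumina NextSeq500.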
# ETV5 = ETV5 (Homo sapiens, UniProt P41161 1-510); conditions: protein: recombinant; tags: N-terminal GST; dsDNA, one strand shown
# Chain of ETV5 (P41161 whole entry): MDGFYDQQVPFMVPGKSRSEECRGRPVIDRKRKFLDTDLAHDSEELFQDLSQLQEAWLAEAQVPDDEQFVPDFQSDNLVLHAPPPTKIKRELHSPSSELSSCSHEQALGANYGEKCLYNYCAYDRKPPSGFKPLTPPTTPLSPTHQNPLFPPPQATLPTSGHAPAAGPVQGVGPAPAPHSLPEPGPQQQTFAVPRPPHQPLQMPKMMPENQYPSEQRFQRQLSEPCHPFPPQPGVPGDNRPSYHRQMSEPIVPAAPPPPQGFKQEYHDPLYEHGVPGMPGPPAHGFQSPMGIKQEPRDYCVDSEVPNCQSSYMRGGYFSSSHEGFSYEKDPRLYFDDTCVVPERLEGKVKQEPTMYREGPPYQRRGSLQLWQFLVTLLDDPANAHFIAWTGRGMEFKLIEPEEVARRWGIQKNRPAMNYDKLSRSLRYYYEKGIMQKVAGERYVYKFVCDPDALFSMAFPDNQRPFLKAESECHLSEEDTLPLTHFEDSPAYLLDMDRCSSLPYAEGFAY
# Summary of the method: as §1
# HSF1 = HSF1 (Homo sapiens, UniProt Q00613 1-529); conditions: protein: recombinant; tags: N-terminal GST; chain copies: 3; dsDNA, one strand shown
# Chain of HSF1 (Q00613 whole entry): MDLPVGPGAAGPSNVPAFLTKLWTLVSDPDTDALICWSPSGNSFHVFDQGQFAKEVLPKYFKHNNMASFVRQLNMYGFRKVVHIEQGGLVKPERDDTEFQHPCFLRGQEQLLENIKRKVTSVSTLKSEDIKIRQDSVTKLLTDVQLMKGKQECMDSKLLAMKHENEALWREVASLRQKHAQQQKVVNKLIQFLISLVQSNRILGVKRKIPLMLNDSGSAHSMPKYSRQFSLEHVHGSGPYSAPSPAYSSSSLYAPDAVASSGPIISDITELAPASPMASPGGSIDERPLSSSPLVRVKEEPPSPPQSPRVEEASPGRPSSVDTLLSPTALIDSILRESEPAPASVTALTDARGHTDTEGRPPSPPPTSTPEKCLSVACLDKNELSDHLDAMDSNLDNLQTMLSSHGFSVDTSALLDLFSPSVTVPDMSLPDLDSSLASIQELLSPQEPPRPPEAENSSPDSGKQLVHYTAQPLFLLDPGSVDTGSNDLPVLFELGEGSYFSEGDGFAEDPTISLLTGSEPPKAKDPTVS
# Summary of the method: as §1
# SPIC = biological target: T2, SPIC (Homo sapiens, UniProt Q8N5J4 1-248); conditions: protein: recombinant; tags: N-terminal GST; dsDNA, one strand shown
# T2 sequence: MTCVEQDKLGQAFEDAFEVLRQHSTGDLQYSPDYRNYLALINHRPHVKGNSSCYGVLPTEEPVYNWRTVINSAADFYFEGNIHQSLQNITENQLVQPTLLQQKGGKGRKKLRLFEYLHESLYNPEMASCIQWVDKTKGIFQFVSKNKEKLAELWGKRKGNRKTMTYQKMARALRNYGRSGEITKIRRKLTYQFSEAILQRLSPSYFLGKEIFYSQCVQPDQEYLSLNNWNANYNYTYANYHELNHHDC
# Summary of the method: as §1
# ELF4 = ELF4 (Homo sapiens, UniProt Q99607 1-663); conditions: protein: recombinant; tags: N-terminal GST; dsDNA, one strand shown
# Chain of ELF4 (Q99607 whole entry): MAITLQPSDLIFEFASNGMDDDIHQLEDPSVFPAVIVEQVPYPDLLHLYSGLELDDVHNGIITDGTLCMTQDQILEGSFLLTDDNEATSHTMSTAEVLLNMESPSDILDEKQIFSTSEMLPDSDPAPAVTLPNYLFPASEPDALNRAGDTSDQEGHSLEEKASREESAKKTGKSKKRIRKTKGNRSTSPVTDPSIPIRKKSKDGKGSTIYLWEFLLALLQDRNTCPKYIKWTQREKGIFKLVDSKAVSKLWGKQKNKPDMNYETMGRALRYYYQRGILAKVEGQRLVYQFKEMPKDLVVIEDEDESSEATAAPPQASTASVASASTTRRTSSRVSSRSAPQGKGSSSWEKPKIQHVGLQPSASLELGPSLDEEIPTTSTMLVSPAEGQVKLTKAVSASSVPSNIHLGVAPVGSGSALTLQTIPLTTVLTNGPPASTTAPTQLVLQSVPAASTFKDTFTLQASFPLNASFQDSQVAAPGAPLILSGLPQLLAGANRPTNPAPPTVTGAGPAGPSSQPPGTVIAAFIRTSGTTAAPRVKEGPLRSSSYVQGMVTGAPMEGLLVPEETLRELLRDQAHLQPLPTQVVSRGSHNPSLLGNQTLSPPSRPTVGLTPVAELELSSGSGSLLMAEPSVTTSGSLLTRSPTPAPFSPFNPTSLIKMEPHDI
# Summary of the method: as §1
# ELK4 = biological target: T3, ELK4 (Homo sapiens, UniProt P28324-2 1-405); conditions: protein: recombinant; tags: N-terminal GST; dsDNA, one strand shown
# T3 sequence: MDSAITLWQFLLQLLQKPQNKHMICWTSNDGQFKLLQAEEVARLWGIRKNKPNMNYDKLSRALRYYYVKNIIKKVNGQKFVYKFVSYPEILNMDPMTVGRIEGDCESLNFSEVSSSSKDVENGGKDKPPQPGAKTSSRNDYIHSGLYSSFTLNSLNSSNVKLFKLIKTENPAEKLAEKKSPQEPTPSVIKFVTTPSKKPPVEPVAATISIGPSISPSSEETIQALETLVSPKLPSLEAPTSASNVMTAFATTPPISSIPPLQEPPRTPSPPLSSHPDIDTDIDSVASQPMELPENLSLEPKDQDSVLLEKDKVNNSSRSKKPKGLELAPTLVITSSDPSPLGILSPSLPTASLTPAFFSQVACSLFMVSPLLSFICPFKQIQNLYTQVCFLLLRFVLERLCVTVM
# Summary of the method: as §1
# ETV2 = biological target: T4, ETV2 (Homo sapiens, UniProt O00321 1-342); conditions: protein: recombinant; tags: N-terminal GST; dsDNA, one strand shown
# T4 sequence: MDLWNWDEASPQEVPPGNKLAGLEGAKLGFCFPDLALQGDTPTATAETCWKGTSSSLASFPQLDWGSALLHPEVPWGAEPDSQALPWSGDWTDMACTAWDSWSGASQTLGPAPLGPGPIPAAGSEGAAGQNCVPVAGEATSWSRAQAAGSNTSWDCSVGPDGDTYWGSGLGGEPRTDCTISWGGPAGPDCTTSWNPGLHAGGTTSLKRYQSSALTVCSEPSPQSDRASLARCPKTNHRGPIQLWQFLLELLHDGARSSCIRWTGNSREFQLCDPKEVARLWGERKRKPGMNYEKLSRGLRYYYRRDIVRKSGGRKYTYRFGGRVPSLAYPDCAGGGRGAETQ
# Summary of the method: as §1
# ELF3 = biological target: T5, ELF3 (Homo sapiens, UniProt P78545 1-371); conditions: protein: recombinant; tags: N-terminal GST; dsDNA, one strand shown
# T5 sequence: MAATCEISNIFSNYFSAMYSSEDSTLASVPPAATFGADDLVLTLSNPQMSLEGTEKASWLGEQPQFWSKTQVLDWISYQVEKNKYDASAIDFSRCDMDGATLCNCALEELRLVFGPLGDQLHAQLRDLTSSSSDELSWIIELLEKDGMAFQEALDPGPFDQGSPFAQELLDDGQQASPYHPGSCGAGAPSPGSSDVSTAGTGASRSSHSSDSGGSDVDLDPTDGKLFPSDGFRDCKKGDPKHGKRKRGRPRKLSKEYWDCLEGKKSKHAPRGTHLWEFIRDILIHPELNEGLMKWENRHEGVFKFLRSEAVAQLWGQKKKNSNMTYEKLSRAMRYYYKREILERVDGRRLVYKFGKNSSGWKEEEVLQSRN
# Summary of the method: as §1
# CRX = CRX (Homo sapiens, UniProt O43186 1-299); conditions: protein: recombinant; tags: N-terminal GST; dsDNA, one strand shown
# Chain of CRX (O43186 whole entry): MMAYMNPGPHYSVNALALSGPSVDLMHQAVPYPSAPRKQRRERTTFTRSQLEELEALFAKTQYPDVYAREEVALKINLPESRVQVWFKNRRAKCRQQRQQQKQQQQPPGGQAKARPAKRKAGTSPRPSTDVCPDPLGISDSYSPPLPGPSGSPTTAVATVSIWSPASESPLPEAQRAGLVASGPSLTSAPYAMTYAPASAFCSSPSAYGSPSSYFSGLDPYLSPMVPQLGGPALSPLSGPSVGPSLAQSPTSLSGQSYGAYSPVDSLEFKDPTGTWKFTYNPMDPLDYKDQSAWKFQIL
# Summary of the method: as §1
# ETV1 = ETV1 (Homo sapiens, UniProt P50549 1-477); conditions: protein: recombinant; tags: N-terminal GST; dsDNA, one strand shown
# Chain of ETV1 (P50549 whole entry): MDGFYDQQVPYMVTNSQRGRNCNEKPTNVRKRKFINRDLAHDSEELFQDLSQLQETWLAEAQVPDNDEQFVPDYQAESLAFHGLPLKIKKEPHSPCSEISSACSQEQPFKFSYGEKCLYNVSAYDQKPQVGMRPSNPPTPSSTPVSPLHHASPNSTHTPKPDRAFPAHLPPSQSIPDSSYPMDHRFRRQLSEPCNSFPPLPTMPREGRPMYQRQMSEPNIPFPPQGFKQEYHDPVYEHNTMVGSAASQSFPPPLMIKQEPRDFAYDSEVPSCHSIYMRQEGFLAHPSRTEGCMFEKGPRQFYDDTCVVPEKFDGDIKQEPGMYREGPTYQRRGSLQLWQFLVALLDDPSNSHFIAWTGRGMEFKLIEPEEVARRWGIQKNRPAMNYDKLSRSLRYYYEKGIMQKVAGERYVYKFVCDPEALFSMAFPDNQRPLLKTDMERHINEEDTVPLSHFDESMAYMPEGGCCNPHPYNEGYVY
# Summary of the method: as §1
# ERF = biological target: T6, ERF (Homo sapiens, UniProt P50548 1-548); conditions: protein: recombinant; tags: N-terminal GST; dsDNA, one strand shown
# T6 sequence: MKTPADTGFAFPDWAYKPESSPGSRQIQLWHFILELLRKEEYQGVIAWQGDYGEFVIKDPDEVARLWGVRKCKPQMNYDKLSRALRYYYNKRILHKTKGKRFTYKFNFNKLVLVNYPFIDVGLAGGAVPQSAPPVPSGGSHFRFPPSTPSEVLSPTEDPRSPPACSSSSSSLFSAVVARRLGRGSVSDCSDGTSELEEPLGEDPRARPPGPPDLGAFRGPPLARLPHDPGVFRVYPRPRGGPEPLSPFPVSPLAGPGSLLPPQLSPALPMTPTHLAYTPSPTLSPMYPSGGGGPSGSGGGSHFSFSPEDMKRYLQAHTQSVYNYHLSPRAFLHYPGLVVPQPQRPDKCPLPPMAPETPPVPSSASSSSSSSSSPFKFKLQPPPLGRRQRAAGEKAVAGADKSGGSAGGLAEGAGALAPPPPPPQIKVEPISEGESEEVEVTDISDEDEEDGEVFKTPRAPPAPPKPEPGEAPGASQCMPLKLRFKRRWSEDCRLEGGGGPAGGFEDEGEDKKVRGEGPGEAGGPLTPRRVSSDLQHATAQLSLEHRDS
# Summary of the method: as §1
# ETV3L = biological target: T7, ETV3L (Homo sapiens, UniProt Q6ZN32 1-361); conditions: protein: recombinant; tags: N-terminal GST; dsDNA, one strand shown
# T7 sequence: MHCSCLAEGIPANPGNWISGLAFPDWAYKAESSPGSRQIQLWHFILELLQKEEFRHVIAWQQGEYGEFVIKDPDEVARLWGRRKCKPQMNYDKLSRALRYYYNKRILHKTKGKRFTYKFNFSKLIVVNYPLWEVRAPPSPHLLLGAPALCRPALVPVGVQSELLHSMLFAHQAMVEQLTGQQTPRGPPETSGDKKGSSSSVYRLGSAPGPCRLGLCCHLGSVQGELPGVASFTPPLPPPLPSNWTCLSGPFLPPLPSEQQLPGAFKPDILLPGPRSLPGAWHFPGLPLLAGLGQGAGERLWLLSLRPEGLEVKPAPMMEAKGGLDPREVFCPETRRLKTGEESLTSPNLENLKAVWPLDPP
# Summary of the method: as §1
# ETS2 = biological target: T8, ETS2 (Homo sapiens, UniProt P15036 1-469); conditions: protein: recombinant; tags: N-terminal GST; dsDNA, one strand shown
# T8 sequence: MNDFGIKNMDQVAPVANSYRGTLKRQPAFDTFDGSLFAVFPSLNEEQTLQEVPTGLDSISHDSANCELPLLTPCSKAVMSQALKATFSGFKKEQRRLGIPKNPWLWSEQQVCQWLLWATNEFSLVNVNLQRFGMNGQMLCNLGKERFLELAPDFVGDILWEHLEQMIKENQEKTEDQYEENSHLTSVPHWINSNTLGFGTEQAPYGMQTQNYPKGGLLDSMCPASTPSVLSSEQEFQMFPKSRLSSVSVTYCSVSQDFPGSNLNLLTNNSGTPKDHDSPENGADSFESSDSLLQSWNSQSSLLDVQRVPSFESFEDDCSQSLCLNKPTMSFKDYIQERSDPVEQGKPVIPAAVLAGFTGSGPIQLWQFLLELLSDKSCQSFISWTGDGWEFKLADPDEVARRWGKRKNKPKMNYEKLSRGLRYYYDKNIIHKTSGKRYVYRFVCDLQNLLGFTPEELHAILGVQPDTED
# Summary of the method: as §1
# SPDEF = biological target: T9, SPDEF (Homo sapiens, UniProt O95238 1-335); conditions: protein: recombinant; tags: N-terminal GST; dsDNA, one strand shown
# T9 sequence: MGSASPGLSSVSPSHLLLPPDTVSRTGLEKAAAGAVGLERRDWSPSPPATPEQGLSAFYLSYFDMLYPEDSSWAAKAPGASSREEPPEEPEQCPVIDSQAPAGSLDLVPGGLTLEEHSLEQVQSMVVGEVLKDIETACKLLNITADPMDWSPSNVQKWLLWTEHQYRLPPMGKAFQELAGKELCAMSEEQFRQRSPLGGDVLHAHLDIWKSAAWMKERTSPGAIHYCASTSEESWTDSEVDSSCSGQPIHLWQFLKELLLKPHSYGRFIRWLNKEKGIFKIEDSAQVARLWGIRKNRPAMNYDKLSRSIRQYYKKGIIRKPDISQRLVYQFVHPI
# Summary of the method: as §1
# ETV7 = biological target: T10, ETV7 (Homo sapiens, UniProt Q9Y603 1-341); conditions: protein: recombinant; tags: N-terminal GST; dsDNA, one strand shown
# T10 sequence: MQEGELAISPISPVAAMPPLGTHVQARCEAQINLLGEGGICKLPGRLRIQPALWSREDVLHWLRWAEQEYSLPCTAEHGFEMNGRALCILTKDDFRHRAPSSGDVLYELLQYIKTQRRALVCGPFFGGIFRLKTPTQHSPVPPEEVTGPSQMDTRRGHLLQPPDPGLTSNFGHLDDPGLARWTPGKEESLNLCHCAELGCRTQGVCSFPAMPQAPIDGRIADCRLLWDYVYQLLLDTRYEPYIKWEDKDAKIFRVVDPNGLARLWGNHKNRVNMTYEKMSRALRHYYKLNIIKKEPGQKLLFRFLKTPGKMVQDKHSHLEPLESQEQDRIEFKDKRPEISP
# Summary of the method: as §1
# ELF5 = biological target: T11, ELF5 (Homo sapiens, UniProt Q9UKW6-2 1-255); conditions: protein: recombinant; tags: N-terminal GST; dsDNA, one strand shown
# T11 sequence: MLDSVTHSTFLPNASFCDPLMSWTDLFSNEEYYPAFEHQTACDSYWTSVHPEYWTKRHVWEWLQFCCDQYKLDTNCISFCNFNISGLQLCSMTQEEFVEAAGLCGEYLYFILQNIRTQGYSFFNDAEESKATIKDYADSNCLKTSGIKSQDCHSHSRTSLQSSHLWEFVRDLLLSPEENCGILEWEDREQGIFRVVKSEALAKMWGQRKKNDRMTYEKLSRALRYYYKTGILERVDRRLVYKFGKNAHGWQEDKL
# Summary of the method: as §1
# ETV3 = biological target: T12, ETV3 (Homo sapiens, UniProt P41162-2 1-143); conditions: protein: recombinant; tags: N-terminal GST; dsDNA, one strand shown
# T12 sequence: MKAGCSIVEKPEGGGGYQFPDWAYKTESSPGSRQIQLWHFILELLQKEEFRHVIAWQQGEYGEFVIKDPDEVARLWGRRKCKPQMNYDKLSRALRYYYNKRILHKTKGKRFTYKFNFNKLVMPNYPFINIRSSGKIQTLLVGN
# Summary of the method: as §1
# ETV6 = ETV6 (Homo sapiens, UniProt P41212 1-452); conditions: protein: recombinant; tags: N-terminal GST; dsDNA, one strand shown
# Chain of ETV6 (P41212 whole entry): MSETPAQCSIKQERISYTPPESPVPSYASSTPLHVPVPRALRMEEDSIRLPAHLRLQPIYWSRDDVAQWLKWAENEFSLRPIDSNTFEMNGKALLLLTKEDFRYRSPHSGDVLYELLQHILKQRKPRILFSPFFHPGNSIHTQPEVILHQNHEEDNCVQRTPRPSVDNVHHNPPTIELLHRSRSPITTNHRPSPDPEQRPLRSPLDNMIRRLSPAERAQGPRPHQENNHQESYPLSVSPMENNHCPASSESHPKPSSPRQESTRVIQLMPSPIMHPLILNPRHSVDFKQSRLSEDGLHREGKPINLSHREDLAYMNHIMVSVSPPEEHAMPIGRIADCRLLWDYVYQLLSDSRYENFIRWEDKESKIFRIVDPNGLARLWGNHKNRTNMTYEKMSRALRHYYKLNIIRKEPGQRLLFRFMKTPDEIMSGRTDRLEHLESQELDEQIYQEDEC
# Summary of the method: as §1
sequence,measurement,setting,value
AACCTC,binding signal,FEV,"1.18 fold enrichment (6-mer frequency, TF over GST control)"
same,binding signal,ETV5,"1.22 fold enrichment (6-mer frequency, TF over GST control)"
same,binding signal,HSF1,"1.17 fold enrichment (6-mer frequency, TF over GST control)"
same,binding signal,SPIC,"1.4 fold enrichment (6-mer frequency, TF over GST control)"
same,binding signal,ELF4,"1.2 fold enrichment (6-mer frequency, TF over GST control)"
same,binding signal,ELK4,"1.26 fold enrichment (6-mer frequency, TF over GST control)"
same,binding signal,ETV2,"1.32 fold enrichment (6-mer frequency, TF over GST control)"
same,binding signal,ELF3,"1.28 fold enrichment (6-mer frequency, TF over GST control)"
same,binding signal,CRX,"1.11 fold enrichment (6-mer frequency, TF over GST control)"
same,binding signal,ETV1,"1.24 fold enrichment (6-mer frequency, TF over GST control)"
same,binding signal,ERF,"1.26 fold enrichment (6-mer frequency, TF over GST control)"
same,binding signal,ETV3L,"1.24 fold enrichment (6-mer frequency, TF over GST control)"
same,binding signal,ETS2,"1.18 fold enrichment (6-mer frequency, TF over GST control)"
same,binding signal,SPDEF,"1.07 fold enrichment (6-mer frequency, TF over GST control)"
same,binding signal,ETV7,"1.26 fold enrichment (6-mer frequency, TF over GST control)"
same,binding signal,ELF5,"1.17 fold enrichment (6-mer frequency, TF over GST control)"
same,binding signal,ETV3,"1.2 fold enrichment (6-mer frequency, TF over GST control)"
same,binding signal,ETV6,"1.16 fold enrichment (6-mer frequency, TF over GST control)"
